The values that follow come from ChEMBL document CHEMBL2218924, “A broad activity screen in support of a chemogenomic map for kinase signalling research and drug discovery” (Biochem J, 2013).

Experiment [1] deals with Calcium/calmodulin-dependent protein kinase type 1 (Homo sapiens) (UniProt Q14012). The settings on record: at 1 µM.
Experiment [2] has the same target. The settings on record: at 10 µM.
Experiment [3] has as its target Calcium/calmodulin-dependent protein kinase type II subunit beta (Homo sapiens) (UniProt Q13554). The settings on record: at 1 µM.
Experiment [4] has the same target. The settings on record: at 10 µM.
The target of experiment [5] is Calcium/calmodulin-dependent protein kinase type II subunit gamma (Homo sapiens) (UniProt Q13555). The settings on record: at 1 µM.
Chain of Calcium/calmodulin-dependent protein kinase type II subunit gamma (Homo sapiens) (Q13555 whole entry): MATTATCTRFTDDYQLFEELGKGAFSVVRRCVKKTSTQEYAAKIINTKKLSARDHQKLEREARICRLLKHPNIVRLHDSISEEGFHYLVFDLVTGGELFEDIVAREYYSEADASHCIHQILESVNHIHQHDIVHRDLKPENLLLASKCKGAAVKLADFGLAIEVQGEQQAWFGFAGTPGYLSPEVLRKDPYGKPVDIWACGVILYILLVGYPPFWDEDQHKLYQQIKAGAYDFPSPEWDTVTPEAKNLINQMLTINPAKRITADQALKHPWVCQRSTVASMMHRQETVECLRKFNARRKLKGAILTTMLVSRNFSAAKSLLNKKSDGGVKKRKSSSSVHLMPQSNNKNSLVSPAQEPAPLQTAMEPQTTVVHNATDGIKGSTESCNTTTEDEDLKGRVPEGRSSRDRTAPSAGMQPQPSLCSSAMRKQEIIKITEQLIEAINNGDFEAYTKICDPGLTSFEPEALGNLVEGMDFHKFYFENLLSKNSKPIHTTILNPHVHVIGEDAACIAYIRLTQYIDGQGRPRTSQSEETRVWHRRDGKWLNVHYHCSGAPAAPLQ
The target is the same in experiment [6]. The settings on record: at 10 µM.
Experiment [7] concerns the target Calcium/calmodulin-dependent protein kinase type II subunit delta (Homo sapiens) (UniProt Q13557). The settings on record: at 1 µM.
For experiment [8] the target is unchanged. The settings on record: at 10 µM.
Experiment [9] concerns the target T1, Calcium/calmodulin-dependent protein kinase type IV (Homo sapiens) (UniProt Q16566).
T1 sequence (whole entry): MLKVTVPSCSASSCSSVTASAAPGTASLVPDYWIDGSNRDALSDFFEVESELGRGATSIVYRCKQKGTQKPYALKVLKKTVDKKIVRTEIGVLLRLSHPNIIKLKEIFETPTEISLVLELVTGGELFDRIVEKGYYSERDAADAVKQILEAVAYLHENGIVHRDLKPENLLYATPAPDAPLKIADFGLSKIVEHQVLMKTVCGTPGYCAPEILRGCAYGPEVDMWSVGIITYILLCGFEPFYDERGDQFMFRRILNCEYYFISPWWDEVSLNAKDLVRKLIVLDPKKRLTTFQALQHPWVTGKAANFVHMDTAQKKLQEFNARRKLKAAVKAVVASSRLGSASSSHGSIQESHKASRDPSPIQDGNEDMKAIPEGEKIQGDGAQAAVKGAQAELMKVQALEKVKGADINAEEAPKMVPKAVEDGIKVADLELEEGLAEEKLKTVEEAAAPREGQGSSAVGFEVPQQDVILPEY
The settings on record: at 1 µM.

The target of experiment [10] is T1, Calcium/calmodulin-dependent protein kinase type IV (Homo sapiens). The settings on record: at 10 µM.
Experiment [11] addresses Death-associated protein kinase 1 (Homo sapiens) (UniProt P53355). The settings on record: at 10 µM.
Experiment [12] concerns the target Death-associated protein kinase 2 (Homo sapiens) (UniProt Q9UIK4). The settings on record: at 1 µM.
For experiment [13] the target is unchanged. The settings on record: at 10 µM.
Experiment [14] has as its target T2, Serine/threonine-protein kinase DCLK2 (Homo sapiens) (UniProt Q8N568).
T2 sequence (whole entry): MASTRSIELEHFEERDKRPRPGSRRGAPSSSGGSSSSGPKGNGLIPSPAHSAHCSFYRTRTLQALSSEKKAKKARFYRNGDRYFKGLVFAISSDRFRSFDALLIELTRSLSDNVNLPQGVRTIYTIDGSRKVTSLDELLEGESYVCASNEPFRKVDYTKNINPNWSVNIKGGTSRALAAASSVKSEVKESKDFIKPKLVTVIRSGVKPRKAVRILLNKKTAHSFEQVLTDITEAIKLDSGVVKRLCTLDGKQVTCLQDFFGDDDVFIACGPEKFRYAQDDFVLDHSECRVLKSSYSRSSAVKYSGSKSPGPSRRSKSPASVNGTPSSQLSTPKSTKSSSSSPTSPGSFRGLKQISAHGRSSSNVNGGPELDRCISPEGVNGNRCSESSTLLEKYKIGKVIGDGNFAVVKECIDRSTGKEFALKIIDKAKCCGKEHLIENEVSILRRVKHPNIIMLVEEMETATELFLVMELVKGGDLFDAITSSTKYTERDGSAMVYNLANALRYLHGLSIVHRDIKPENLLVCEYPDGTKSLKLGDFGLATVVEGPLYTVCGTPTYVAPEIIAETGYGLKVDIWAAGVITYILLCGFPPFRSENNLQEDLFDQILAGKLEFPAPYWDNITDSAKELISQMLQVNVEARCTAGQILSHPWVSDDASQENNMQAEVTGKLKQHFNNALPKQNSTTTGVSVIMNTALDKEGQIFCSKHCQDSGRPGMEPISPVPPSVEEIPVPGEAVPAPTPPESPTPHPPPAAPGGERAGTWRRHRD
The settings on record: at 1 µM.

Experiment [15] has as its target T2, Serine/threonine-protein kinase DCLK2 (Homo sapiens). The settings on record: at 10 µM.
The target of experiment [16] is T3, Myotonin-protein kinase (Homo sapiens) (UniProt Q09013).
T3 sequence (whole entry): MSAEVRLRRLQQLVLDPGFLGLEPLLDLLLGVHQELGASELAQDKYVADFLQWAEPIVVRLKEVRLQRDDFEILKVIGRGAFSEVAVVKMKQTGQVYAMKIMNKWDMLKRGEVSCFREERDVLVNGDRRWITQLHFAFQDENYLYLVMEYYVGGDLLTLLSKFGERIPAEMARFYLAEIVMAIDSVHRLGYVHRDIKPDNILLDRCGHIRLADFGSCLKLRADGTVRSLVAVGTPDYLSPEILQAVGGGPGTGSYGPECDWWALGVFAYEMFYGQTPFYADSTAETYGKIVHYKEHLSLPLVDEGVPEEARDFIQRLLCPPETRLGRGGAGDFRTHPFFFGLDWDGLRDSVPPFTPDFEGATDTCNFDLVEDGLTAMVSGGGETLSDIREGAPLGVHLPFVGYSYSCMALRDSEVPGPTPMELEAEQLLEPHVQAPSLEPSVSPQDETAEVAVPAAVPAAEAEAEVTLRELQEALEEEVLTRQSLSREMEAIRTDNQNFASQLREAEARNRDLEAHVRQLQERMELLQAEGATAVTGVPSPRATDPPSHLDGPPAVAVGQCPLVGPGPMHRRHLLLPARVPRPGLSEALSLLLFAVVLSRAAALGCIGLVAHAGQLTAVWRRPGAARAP
The settings on record: at 1 µM.

Experiment [17] concerns the target T3, Myotonin-protein kinase (Homo sapiens). The settings on record: at 10 µM.
The target in experiment [18] is T4, Serine/threonine-protein kinase 17A (Homo sapiens) (UniProt Q9UEE5).
T4 sequence (whole entry): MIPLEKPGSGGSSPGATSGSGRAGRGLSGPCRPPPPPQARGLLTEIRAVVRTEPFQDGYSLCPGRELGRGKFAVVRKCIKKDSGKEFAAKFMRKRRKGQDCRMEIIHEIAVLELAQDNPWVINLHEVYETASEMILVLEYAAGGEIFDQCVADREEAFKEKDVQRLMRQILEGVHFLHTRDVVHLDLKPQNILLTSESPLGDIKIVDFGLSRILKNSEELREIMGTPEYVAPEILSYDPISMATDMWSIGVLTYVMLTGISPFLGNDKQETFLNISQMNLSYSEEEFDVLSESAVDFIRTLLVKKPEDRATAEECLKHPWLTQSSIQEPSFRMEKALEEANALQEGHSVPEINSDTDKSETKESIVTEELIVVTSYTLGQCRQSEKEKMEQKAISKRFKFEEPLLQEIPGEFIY
The settings on record: at 1 µM.

Experiment [19] deals with T5, Discoidin domain-containing receptor 2 (Homo sapiens) (UniProt Q16832).
T5 sequence (whole entry): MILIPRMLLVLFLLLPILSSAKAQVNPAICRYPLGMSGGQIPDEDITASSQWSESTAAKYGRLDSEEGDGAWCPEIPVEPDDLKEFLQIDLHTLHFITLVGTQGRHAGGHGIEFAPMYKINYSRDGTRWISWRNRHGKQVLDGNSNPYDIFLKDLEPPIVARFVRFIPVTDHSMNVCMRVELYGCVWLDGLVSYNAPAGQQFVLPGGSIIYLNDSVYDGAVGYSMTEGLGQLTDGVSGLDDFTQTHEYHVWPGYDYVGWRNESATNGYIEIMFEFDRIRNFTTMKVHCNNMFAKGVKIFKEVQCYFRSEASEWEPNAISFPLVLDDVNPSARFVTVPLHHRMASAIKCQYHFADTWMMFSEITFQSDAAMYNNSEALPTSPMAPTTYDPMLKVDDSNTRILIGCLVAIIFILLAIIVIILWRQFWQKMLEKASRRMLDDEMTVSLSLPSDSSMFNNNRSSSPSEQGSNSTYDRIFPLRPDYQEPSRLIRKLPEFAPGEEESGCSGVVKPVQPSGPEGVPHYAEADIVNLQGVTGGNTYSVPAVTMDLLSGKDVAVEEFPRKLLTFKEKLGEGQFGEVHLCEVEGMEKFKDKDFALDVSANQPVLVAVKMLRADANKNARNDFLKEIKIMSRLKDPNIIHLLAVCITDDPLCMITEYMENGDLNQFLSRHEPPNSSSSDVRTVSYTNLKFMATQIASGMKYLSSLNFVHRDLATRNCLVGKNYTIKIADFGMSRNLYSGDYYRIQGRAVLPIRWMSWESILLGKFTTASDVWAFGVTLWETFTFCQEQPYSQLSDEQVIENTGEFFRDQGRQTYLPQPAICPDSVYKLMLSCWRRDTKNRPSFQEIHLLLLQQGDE
The settings on record: at 1 µM.

Experiment [20] has as its target T5, Discoidin domain-containing receptor 2 (Homo sapiens). The settings on record: at 10 µM.

Chain of Calcium/calmodulin-dependent protein kinase type II subunit delta (Homo sapiens) (Q13557 whole entry): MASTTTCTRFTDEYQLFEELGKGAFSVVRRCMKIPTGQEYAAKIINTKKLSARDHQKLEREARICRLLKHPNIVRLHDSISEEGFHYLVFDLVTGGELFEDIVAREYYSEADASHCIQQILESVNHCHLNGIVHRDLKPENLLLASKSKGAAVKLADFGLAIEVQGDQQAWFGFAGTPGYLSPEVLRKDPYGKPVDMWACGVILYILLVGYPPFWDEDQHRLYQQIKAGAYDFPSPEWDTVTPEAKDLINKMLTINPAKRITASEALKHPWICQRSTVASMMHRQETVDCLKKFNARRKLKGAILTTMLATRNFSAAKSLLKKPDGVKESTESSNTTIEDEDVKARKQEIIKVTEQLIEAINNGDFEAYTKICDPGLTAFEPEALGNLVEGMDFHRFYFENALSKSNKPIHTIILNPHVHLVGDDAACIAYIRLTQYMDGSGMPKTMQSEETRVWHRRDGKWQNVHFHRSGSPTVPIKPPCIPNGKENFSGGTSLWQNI
Chain of Calcium/calmodulin-dependent protein kinase type 1 (Homo sapiens) (Q14012 whole entry, looked up): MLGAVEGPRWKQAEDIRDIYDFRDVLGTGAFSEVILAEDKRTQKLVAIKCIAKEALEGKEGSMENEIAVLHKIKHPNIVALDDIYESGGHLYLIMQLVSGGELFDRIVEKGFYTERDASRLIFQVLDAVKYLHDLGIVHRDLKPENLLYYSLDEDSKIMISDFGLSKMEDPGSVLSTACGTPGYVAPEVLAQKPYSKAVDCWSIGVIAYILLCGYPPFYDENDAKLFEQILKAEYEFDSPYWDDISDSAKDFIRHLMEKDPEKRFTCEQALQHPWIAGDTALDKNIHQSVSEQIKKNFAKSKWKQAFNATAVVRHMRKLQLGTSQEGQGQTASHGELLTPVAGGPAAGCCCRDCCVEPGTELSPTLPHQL
Chain of Calcium/calmodulin-dependent protein kinase type II subunit beta (Homo sapiens) (Q13554 whole entry): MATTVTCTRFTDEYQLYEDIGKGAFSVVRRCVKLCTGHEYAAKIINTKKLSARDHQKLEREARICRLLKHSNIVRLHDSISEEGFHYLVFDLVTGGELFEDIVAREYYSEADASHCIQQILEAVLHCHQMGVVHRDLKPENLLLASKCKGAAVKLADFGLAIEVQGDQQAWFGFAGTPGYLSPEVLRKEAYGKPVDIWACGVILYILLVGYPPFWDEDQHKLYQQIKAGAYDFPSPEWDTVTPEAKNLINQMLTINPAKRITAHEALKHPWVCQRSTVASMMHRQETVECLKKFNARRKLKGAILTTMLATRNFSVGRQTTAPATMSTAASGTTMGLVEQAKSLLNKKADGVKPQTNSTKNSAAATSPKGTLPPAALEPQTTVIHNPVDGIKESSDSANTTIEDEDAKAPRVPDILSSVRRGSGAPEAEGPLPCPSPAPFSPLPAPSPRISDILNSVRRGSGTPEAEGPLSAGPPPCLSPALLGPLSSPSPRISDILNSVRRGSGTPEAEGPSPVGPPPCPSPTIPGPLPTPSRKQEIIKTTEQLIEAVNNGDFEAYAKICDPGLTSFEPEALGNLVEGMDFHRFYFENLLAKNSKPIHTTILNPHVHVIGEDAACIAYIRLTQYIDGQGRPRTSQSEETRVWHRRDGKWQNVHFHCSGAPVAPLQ
Chain of Death-associated protein kinase 2 (Homo sapiens) (Q9UIK4 whole entry, looked up): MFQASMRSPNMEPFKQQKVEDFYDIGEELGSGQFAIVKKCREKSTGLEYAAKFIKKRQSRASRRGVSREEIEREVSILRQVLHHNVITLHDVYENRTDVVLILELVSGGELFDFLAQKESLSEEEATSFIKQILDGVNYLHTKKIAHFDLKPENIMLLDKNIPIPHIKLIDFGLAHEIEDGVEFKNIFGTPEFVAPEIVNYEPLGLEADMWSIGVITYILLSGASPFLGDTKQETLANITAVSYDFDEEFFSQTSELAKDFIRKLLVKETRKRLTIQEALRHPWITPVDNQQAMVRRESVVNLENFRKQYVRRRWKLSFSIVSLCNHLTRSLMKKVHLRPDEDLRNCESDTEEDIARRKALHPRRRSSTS
Chain of Death-associated protein kinase 1 (Homo sapiens) (P53355 whole entry, looked up): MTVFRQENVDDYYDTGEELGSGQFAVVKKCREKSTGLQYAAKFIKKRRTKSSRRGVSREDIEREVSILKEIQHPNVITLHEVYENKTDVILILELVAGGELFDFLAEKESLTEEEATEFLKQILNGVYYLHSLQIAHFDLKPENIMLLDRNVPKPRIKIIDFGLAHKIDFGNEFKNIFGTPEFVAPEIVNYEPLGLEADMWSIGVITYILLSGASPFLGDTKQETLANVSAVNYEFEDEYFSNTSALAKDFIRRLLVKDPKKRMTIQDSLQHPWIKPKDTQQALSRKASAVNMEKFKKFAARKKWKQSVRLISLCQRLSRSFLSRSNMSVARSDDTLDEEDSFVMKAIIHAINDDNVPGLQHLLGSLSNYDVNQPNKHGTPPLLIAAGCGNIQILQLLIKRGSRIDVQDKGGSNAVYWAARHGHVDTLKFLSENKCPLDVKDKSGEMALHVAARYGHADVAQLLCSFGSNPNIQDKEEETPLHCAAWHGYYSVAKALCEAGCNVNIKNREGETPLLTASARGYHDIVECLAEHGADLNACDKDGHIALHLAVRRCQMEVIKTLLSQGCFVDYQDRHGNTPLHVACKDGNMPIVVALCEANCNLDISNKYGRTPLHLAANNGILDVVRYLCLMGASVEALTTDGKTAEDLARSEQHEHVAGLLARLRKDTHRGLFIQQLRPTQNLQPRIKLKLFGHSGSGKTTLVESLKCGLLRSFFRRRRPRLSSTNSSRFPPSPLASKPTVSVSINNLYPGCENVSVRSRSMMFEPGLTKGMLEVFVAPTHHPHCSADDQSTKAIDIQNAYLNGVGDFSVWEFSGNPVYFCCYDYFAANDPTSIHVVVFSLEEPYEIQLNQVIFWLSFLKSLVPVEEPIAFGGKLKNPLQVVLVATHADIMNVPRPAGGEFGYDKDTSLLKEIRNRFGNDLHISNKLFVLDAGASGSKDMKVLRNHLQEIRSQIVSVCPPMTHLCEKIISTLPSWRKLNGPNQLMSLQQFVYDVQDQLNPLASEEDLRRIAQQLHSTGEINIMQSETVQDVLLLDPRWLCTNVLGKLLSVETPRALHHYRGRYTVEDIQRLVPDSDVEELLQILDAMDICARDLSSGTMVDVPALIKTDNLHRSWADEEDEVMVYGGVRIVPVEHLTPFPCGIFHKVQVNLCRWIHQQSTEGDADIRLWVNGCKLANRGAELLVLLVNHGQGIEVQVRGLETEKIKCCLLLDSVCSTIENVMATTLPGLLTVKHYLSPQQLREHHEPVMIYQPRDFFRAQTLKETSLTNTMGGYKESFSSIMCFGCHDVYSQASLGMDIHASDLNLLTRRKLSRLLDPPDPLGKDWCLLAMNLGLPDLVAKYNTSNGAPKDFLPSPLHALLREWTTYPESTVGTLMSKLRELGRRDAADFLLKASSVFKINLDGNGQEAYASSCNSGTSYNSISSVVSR

As for `Cn1c2ccccc2c2c3c(c4c5ccccc5n(CCC#N)c4c21)CNC3=O`, the residual activity in experiment [1] is 80%; in experiment [2], 32%; in experiment [3], 11%; in [4] it was 10%; in [5] it was 2%; in experiment [6], -5%. In addition, the residual activity in experiment [7] stood at 1%; in experiment [8], 1%; in [9], 100%; in experiment [10], 58%; in experiment [11] it was 73%; in [12], 93%. Besides, the residual activity in [13] amounted to 105%; in experiment [14], 56%; in [15], 60%; in experiment [16] it was 121%; in experiment [17], 114%; in [18], 36%.

On to `O=C1Nc2ccc(Cl)cc2/C1=C/c1cc(Cl)c(O)c(Cl)c1`, for which the residual activity in experiment [1] was found to be 96%; in experiment [2], 63%; in [3], 69%; in experiment [4], 23%; in [5] it was 62%; in experiment [6], 10%. For the same compound, the residual activity in experiment [7] worked out at 69%; in experiment [8], 10%; in [11], 46%; in experiment [12], 69%; in experiment [13] it was 28%; in [14], 61%. Moreover, the figures for the residual activity in [15], in [17] and in experiment [18] were 73%, 138% and 71%, respectively.

Turning to `NC(=O)c1ccc(-c2nc(-c3ccc4c(c3)OCCO4)c(-c3ccccn3)[nH]2)cc1`, the residual activity in [1] was 91%; in [2], 73%; in experiment [4], 88%; in [7], 100%; in experiment [8] it was 98%; in [11], 78%. Moreover, the residual activity amounted to 98% in [19]; 97% in experiment [20]; 93% in experiment [16]; 97% in experiment [17]; 89% in [18].

As for `O=C1NC(=O)c2c1c1c3ccccc3[nH]c1n1cncc21`, the residual activity in [1] is 61%; in [2] it was 36%; in experiment [3], 22%; in experiment [4] it was 14%; in [5], 15%; in experiment [6], 7%. The residual activity is 12% in [7]; 6% in experiment [8]; 61% in experiment [9]; 62% in experiment [10]; 41% in [11]; 9% in experiment [12]. Moreover, the residual activity was -1% in [13]; 96% in experiment [14]; 85% in experiment [15]; 85% in experiment [19]; 91% in experiment [20]; 10% in [18].

Turning to `O=c1cc(N2CCNCC2)oc2c(-c3ccccc3)cccc12`, the residual activity in experiment [1] was found to be 105%; in [2], 80%; in experiment [3] it was 91%; in experiment [4] it was 84%; in [5], 104%; in [6], 88%. Also, the residual activity in [7] came out at 101%; in experiment [8] it was 77%; in experiment [10] it was 87%; in experiment [11], 82%; in experiment [12], 98%; in experiment [13] it was 102%. Moreover, the residual activity in experiment [15] was found to be 70%; in experiment [16], 134%; in experiment [17], 141%; in experiment [18], 69%.

With `O=C1Cc2c([nH]c3ccc(Br)cc23)-c2ccccc2N1`, the residual activity is 94% in experiment [1]; 74% in [2]; 81% in [3]; 57% in experiment [4]; 58% in [7]; 16% in experiment [8]. Further, the residual activity in experiment [16] stood at 97%; in experiment [17], 83%; in [18], 76%.
